In the library only some 3.8% were active in any assay of this set; here they are far more common.
A549 tox-1: counter-screen for Nrf2 inhibitors: cytotoxicity in A549 cells; A549 ARE-Fluc cells, CellTiter-Fluor viability, 18-24 h; Potency, µM (doses to about 46 µM), without a hit: at the top dose activity change, negative = cytotoxicity, most hits filed as inhibitors; actives 0.16% (n = 390,000); AID 504648; note: % is set by controls: 0 for no effect and ±100 for the full control effect
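A549 ARE-Fluc cells in 5% FBS OPTI-MEM, 5000 cells/well, rested 2 h then exposed to compounds in concentration-response for 18-24 h at 37 °C. Viability by CellTiter-Fluor fluorescence (Ex 405/Em 525) after 30 min; luciferase luminescence (BugLite, 15 min, RT) read afterwards.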
ATXN2 expr inh: ATXN2 expression inhibition; Potency, µM (doses to about 57 µM), for inactives: at the top dose activity change, negative = inhibition, hits mostly inhibitors; HEK-293 ATXN2-luciferase reporter, luminescence, 24 h; AID 1745845; actives 0.72% (n = 360,000); note: % is set by controls: 0 for no effect and ±100 for the full control effect; nearly all actives have a fitted effect of over 55% in size
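ATXN2-luciferase reporter cells (luciferase flanked by upstream and downstream ATXN2 gene portions) were treated 24 h at 37 °C with compounds at up to 57 uM. SteadyGlo luminescence gave expression; GF-AFC fluorescence gave viability.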
S2 tox: viability counter-screen for ATXN expression inhibitors. S2 cells (HEK-293 line with an ATXN2-luciferase reporter) viability, CellTiter-Fluor protease fluorescence, 24 h. actives 0.49% (n = 400,000). Potency, µM (top dose mostly 56.7 µM), hits mostly cytotoxic; note: nearly all actives have a fitted effect of over 40% in size
Nrf2 block: blocks Nrf2 signaling | actives 2.1% (n = 360,000) | AID 504444 | A549 ARE-Fluc reporter, luciferase luminescence, 18-24 h | Potency, µM (titrated, usually from 46 µM), inactives show at the top dose activity change, negative = inhibition, most hits filed as inhibitors; note: % is set by controls: 0 for no effect and ±100 for the full control effect; nearly all actives have a fitted effect of over 60% in size
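Quantitative HTS in A549 cells stably bearing an antioxidant response element-firefly luciferase construct. Inhibition of Nrf2-driven transcription was scored by luminescence after 18-24 h of compound exposure at 37 °C.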
HepG2 tox: HepG2 cytotoxicity, counter-screen for TGF-b inhibitors | HepG2 CAGA-GFP viability, ATP luminescence, 18 h | Potency, µM (top dose mostly 46.1 µM), inactives show at the top dose activity change, negative = cytotoxicity, actives largely listed as cytotoxic | actives 0.76% (n = 410,000)
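CellTiter-Glo luminescence gave cytotoxicity after 18 hours at 37 degrees C. The cells were HepG2 CAGA-GFP in 1% FBS DMEM, stimulated with 500 pg/mL TGF-beta after compound addition. %Activity was normalised to no-cell wells (complete cell-killing) and DMSO (no toxicity), and curves were fitted and classified.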
TGFb inhibitor: blocks TGF-b signaling | actives 1.2% (n = 410,000) | HepG2 CAGA-GFP TGF-b/SMAD3 reporter, GFP fluorescence, 18 h; TGF-beta stimulated, 500 pg/mL final | Potency, µM (series often up to 46.1 µM), for inactives: at the highest dose activity, negative = inhibition, usual class: inhibitors; note: % is set by controls: 0 for no effect and ±100 for the full control effect; nearly all actives have a fitted effect of over 65% in size
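First, reporter cells (HEPG2 CAGA-GFP) rested 2 h at 37 degrees C. Next, compounds were pinned in and TGF-beta added to 500 pg/mL final. After 18 h, GFP was imaged per cell and summed per well.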
FLuc counter 3: blocks purified firefly luciferase in Nrf2 counterscreen | shares compounds with Nrf2 block | purified firefly luciferase, luminescence inhibition | Potency, µM (highest dose often 57.5 µM), without a hit: at the highest dose activity change, negative = inhibition, hits mostly inhibitors | actives 4% (n = 1,400); note: % is set by controls: 0 for no effect and ±100 for the full control effect; nearly all actives have a fitted effect of over 65% in size
Target sequence (P08659 whole entry, looked up): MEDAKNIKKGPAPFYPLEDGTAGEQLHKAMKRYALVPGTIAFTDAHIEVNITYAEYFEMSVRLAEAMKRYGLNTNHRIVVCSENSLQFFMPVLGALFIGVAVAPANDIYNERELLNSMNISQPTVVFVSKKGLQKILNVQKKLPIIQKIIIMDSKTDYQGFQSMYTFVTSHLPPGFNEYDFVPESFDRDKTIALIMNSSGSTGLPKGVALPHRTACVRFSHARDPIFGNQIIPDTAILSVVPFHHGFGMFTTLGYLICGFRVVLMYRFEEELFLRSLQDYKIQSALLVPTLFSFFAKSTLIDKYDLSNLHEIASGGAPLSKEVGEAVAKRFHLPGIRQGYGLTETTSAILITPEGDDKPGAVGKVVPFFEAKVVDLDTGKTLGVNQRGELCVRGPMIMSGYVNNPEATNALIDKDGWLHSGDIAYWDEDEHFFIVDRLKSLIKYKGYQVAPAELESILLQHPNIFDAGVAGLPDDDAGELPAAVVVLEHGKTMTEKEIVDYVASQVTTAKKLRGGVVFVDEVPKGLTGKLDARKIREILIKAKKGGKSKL
A549 tox-2: counter-screen for Nrf2 inhibitors: cytotoxicity in A549 ARE cells; shares compounds with Nrf2 block; A549 ARE-Fluc cells, cytotoxicity counterscreen; Potency, µM (titrated, usually from 46.1 µM), inactives show at the top dose activity change, negative = cytotoxicity, usual class: inhibitors; actives 2% (n = 1,400); AID 720523;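 note: cells exposed to compounds for 18 to 24 hours; % is set by controls: 0 for no effect and ±100 for the full control effect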
Nrf2 ARE inh: reduces Nrf2 ARE reporter signal in A549 cells. actives 74% (n = 1,400). shares compounds with Nrf2 block. Potency, µM (doses to about 46.1 µM), without a hit: at the highest dose activity change, negative = inhibition, most hits filed as inhibitors. A549 ARE-firefly luciferase reporter, luminescence; note: % is set by controls: 0 for no effect and ±100 for the full control effect; nearly all actives have a fitted effect of over 65% in size
The depositor's hits bear a star; [ ] = another dose, or the depositor's remark. Calls come from the whole dose curve; as a rule, active = well fitted curve in the direction sought with a large enough effect; inconclusive = small, poorly fitted or top-dose-only effect, or another doubt; inactive = no such curve, though single readings can be large; an effect the other way counts as inactive or inconclusive. Potency is the fitted concentration of half-maximal effect.

Results for COc1cc(OC)c(/C=N/NC(N)=S)cc1Br ?
A549 tox-1: 10%; ATXN2 expr inh: -10%; S2 tox: inactive; Nrf2 block: 3%; HepG2 tox: 2%; TGFb inhibitor: 5%

How did O=C(NCCSc1c[nH]c2ccccc12)c1ccccc1Cl do in these assays?
A549 tox-1: -12%; ATXN2 expr inh: -17%; S2 tox: inactive; Nrf2 block: -12%[9.27 µM]; HepG2 tox: -24%; TGFb inhibitor: -9%

What do the screens show for `COc1cc(NC(=O)c2cccc(COCC(F)(F)C(F)F)c2)cc(OC)c1OC`?
A549 tox-1: 2%; ATXN2 expr inh: -8%; S2 tox: inconclusive; Nrf2 block: 9.2µM*; HepG2 tox: -2%; TGFb inhibitor: -1%; FLuc counter 3: -7%; A549 tox-2: 0%; Nrf2 ARE inh: -11%

How did CC1CCN(C(=O)Cn2c(SCC(=O)Nc3ccc(F)cc3)nc3ccccc32)CC1 do in these assays?
A549 tox-1: -9%; ATXN2 expr inh: -5%; S2 tox: inconclusive; HepG2 tox: 8%; TGFb inhibitor: -7%

Results for CC1CC(O)C(C)CN1 (stereo not given) ?
A549 tox-1: 3%; ATXN2 expr inh: 7%; S2 tox: inactive; Nrf2 block: 8%; HepG2 tox: 16%; TGFb inhibitor: inconclusive

Results for COc1ccc(S(=O)(=O)N2CCN(CC(=O)c3[nH]c(C)c(C(C)=O)c3C)CC2)cc1OC ?
A549 tox-1: 2%; ATXN2 expr inh: -11%; S2 tox: inconclusive; Nrf2 block: -8%; HepG2 tox: 14%; TGFb inhibitor: -3%

Results for CC(=O)Nc1cccc(-c2cnc(N)c(C(=O)c3cccnc3)n2)c1 ?
A549 tox-1: inconclusive; ATXN2 expr inh: inconclusive; S2 tox: inconclusive; Nrf2 block: 5.2µM*; HepG2 tox: -13%; TGFb inhibitor: 10µM*; FLuc counter 3: -14%; A549 tox-2: -23%

Results for CC(=NNc1ccc2ccccc2n1)c1ccccc1O ?
A549 tox-1: 1%; ATXN2 expr inh: inconclusive; S2 tox: inconclusive; Nrf2 block: inconclusive; HepG2 tox: -27%; TGFb inhibitor: inconclusive; FLuc counter 3: 0.038µM*; A549 tox-2: -6%; Nrf2 ARE inh: inconclusive

How did Cc1ccc(S(=O)(=O)N2CCC(C(=O)Nc3ccc(Oc4ccccc4)cc3)CC2)cc1 do in these assays?
A549 tox-1: -10%; ATXN2 expr inh: -8%; S2 tox: inactive; Nrf2 block: inconclusive; HepG2 tox: -3%; TGFb inhibitor: -20%

How did Cc1ccc(S(=O)(=O)N(C)Cc2ccc(C(=O)N/N=C/c3ccc(OC(F)F)cc3OC(F)F)cc2)cc1 do in these assays?
A549 tox-1: -2%; ATXN2 expr inh: -17%; S2 tox: inactive; Nrf2 block: 9.2µM*; HepG2 tox: -3%; TGFb inhibitor: -27%; FLuc counter 3: 2%; A549 tox-2: -7%; Nrf2 ARE inh: 4.6µM*

How did O=C(Nc1ccncc1)c1cccc(S(=O)(=O)N2CCc3ccccc32)c1 do in these assays?
A549 tox-1: -20%; ATXN2 expr inh: inconclusive; S2 tox: inactive; Nrf2 block: 8.2µM*; HepG2 tox: -20%; TGFb inhibitor: -21%; FLuc counter 3: 0%; A549 tox-2: -12%; Nrf2 ARE inh: 7.3µM*

What do the screens show for `C(=C\c1ccccn1)/c1ccccc1`?
HepG2 tox: -32%; TGFb inhibitor: inconclusive; FLuc counter 3: 0%; A549 tox-2: -33%; Nrf2 ARE inh: 10µM*

How did COCCNC(=S)N1CCC2CC1c1c(Cl)cccc12 (stereo not given) do in these assays?
ATXN2 expr inh: 4%; S2 tox: inactive; HepG2 tox: -3%; TGFb inhibitor: 1%

What do the screens show for `O=C(NC(c1ccccc1)c1ccccc1)c1ccc(=O)[nH]n1`?
A549 tox-1: 7%; ATXN2 expr inh: -16%; S2 tox: inactive; Nrf2 block: 11%; HepG2 tox: 5%; TGFb inhibitor: 10%

Results for CC(=NNC(=S)N1CCN(c2ccccn2)CC1)c1ccccn1 ?
A549 tox-1: -4%; ATXN2 expr inh: -22%; S2 tox: inactive; Nrf2 block: -4%; HepG2 tox: 2%; TGFb inhibitor: 0%

How did Cc1ccc(S(=O)(=O)N(C)CCCC(=O)Nc2ccc(F)cc2)cc1 do in these assays?
A549 tox-1: -2%; ATXN2 expr inh: -14%; S2 tox: inactive; Nrf2 block: -20%; HepG2 tox: -12%; TGFb inhibitor: -21%

What do the screens show for `CC(=O)Nc1scc(C)c1-c1nc2ccccc2s1`?
A549 tox-1: -4%; ATXN2 expr inh: 8%; Nrf2 block: 2%; HepG2 tox: 9%; TGFb inhibitor: 3%

How did CCCc1ccc(-c2ccc(/C=C/C(=O)O)cc2)nc1 do in these assays?
A549 tox-1: 0%; ATXN2 expr inh: -49%; S2 tox: inactive; Nrf2 block: 0.037µM*; HepG2 tox: -4%; TGFb inhibitor: -8%; FLuc counter 3: 0.27µM*; A549 tox-2: -4%; Nrf2 ARE inh: 0.058µM*

How did Cc1ccccc1C(=O)NCC(=O)OC(C)C(=O)NCc1ccco1 (stereo not given) do in these assays?
A549 tox-1: 4%; ATXN2 expr inh: -13%; S2 tox: inactive; Nrf2 block: -5%; HepG2 tox: 27%; TGFb inhibitor: 1%

Results for Cc1c(C(=O)NCc2ccccc2Cl)sc2nc3n(c(=O)c12)CCCC3 ?
A549 tox-1: -10%; Nrf2 block: -13%; HepG2 tox: -11%; TGFb inhibitor: -5%

Results for CC(=O)NC(c1ccco1)c1cc(Cl)c2ccccc2c1O (stereo not given) ?
A549 tox-1: -8%; ATXN2 expr inh: -11%; S2 tox: inactive; Nrf2 block: 4%; HepG2 tox: 2%; TGFb inhibitor: 1%

Source: PubChem (National Center for Advancing Translational Sciences (NCATS))
